Measured values reported in PubChem BioAssay (NCATS).
Records with an inconclusive call do not appear. Calls of active or inactive are those of the source. Calls come from the whole dose curve; as a rule, active = well fitted inhibition curve with a large enough effect; inconclusive = small, poorly fitted or top-dose-only effect; inactive = flat fitted curve, though single readings scatter.

Experiments:
Experiment in all cases: qHTS profiling for inhibitors of Plasmodium falciparum proliferation (AID 504749); note: nearly all actives have a fitted effect of over 60% in size
Details in all cases: P. falciparum in erythrocytes, SYBR Green DNA, 72 h; series mostly up to 12.8 µM
[1] = system: 3D7
In short: (§1)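 Readout was DNA-dye fluorescence from lysed cultures, ex 485/em 535 nm. Parasitized red cells had grown 72 h with compound; data scaled between 0.29 uM artemisinin and DMSO wells and corrected using vehicle-only plates.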

[2] = system: AA1029
In short: as §1

[3] = system: ATS95
In short: as §1

[4] = system: C2A
In short: as §1

[5] = system: CP203
In short: as §1

[6] = system: CP217
In short: as §1

[7] = system: CP237
In short: as §1

[8] = system: CP252
In short: as §1

[9] = system: CP268
In short: as §1

[10] = system: CP269
In short: as §1

[11] = system: CP286
In short: as §1

[12] = system: CP291
In short: as §1

[13] = system: CP305
In short: as §1

[14] = system: DIV30
In short: as §1

[15] = system: ICS
In short: as §1

[16] = system: P93_24
In short: as §1

[17] = system: P94_40
In short: as §1

[18] = system: PAD
In short: as §1

[19] = system: PC26
In short: as §1

[20] = system: CP211
In short: as §1

Measured: Potency
Potency is the fitted concentration of half-maximal effect.

CC(C)(C)NC[C@H](O)c1cc(O)cc(O)c1
not listed: [20]
inactive: all other assays above

C[C@@H]1c2cccc(O)c2C(O)=C2C(=O)[C@@]3(O)C(O)=C(C(N)=O)C(=O)[C@@H](N(C)C)[C@@H]3[C@@H](O)[C@@H]21
inactive: [20] | [6]
active: [15] 3550 nM

C[C@@H](CCc1ccccc1)NC[C@H](O)c1ccc(O)c(C(N)=O)c1
not listed: [1] | [14] | [15] | [18]
inactive: all other assays above

NC(=O)c1cc[n+](CC2=C(C(=O)O)N3C(=O)[C@@H](NC(=O)[C@H](c4ccccc4)S(=O)(=O)[O-])[C@@H]3SC2)cc1
active: [1] 1120 nM | [3] 3550 nM | [7] 1410 nM | [9] 4050 nM | [10] 1610 nM | [11] 1780 nM | [13] 2560 nM | [14] 2280 nM | [15] 355 nM | [16] 1260 nM | [17] 1260 nM | [18] 1410 nM | [19] 1810 nM

C[C@@H]1COc2c(N3CCN(C)CC3)c(F)cc3c(=O)c(C(=O)O)cn1c23
inactive: all assays above

O=C(c1ccccc1)c1ccc2n1CC[C@H]2C(=O)O
inactive: all assays above

CO/N=C(\C(=O)N[C@@H]1C(=O)N2C(C(=O)O)=C(COC(C)=O)CS[C@@H]12)c1csc(N)n1
inactive: all assays above

CO[C@]1(NC(=O)CSCC#N)C(=O)N2C(C(=O)O)=C(CSc3nnnn3C)CS[C@H]21
inactive: all assays above

CCCN[C@@H](C)C(=O)Nc1ccccc1C
inactive: all assays above

CCn1cc(C(=O)O)c(=O)c2cc(F)c(N3CCN[C@@H](C)C3)c(F)c21
not listed: [9] | [11] | [12] | [13]
inactive: all other assays above

CC(C)NC[C@H](O)c1cc(O)cc(O)c1
inactive: all assays above

CCCN[C@@H](C)C(=O)Nc1c(C)csc1C(=O)OC
inactive: all assays above

NC(N)=NC[C@@H]1COC2(CCCCC2)O1
inactive: all assays above

COc1ccccc1OC[C@H](O)COC(N)=O
inactive: all assays above

O=C(O)/C=C\c1ccc(Cn2ccnc2)cc1
not listed: [10]
inactive: all other assays above

CC1(C)O[C@@H]2C[C@H]3[C@H]4C[C@H](F)C5=CC(=O)C=C[C@@]5(C)[C@@H]4[C@H](O)C[C@]3(C)[C@]2(C(=O)CO)O1
inactive: all assays above

C[C@H](NCCc1ccc(O)cc1)[C@@H](O)c1ccc(O)cc1
inactive: all assays above

COc1c(O)cc2c(c1O)[C@@H]1O[C@@H](CO)[C@@H](O)[C@@H](O)[C@@H]1OC2=O
inactive: all assays above

CCN(CC)CC#CCOC(=O)[C@@](O)(c1ccccc1)C1CCCCC1
inactive: [5] | [8]

CCN(CC)CCC[C@H](C)Nc1ccnc2cc(Cl)ccc12
active: [1] 158 nM | [2] 8910 nM | [3] 10000 nM | [4] 3550 nM | [20] 6750 nM | [7] 4470 nM | [9] 4260 nM | [10] 9530 nM | [11] 3160 nM | [12] 3380 nM | [13] 2690 nM | [14] 6750 nM | [15] 3980 nM | [16] 2820 nM | [17] 5010 nM | [18] 3550 nM | [19] 4780 nM

O=c1[nH]c(=O)n([C@@H]2C[C@H](O)[C@H](CO)O2)cc1I
inactive: all assays above

CN[C@@H]1[C@H](O[C@@H]2O[C@H](CO)[C@@H](N)[C@H](O)[C@@H]2O)O[C@H]2C[C@@H](N)[C@@H](O[C@H]3[C@@H](O)[C@H](O)[C@H](N)C[C@@H]3N)O[C@H]2[C@H]1O
inactive: all assays above

NC(=O)OC[C@H](O)COc1ccc(Cl)cc1
inactive: all assays above

CC(=O)N(CC(O)CN(C(C)=O)c1c(I)c(C(=O)NC[C@@H](O)CO)c(I)c(C(=O)NC[C@@H](O)CO)c1I)c1c(I)c(C(=O)NC[C@@H](O)CO)c(I)c(C(=O)NC[C@@H](O)CO)c1I
inactive: all assays above

COCCc1ccc(OC[C@H](O)CNC(C)C)cc1
inactive: all assays above

CN(N=O)C(=O)N[C@H]1[C@@H](O)[C@H](O)[C@H](CO)O[C@@H]1O
inactive: all assays above

CC[C@H](NC(C)C)[C@H](O)c1ccc(O)c(O)c1
not listed: [1] | [15]
inactive: all other assays above

C[C@@H](CN(C)C)CN1c2ccccc2CCc2ccccc21
inactive: [1] | [2] | [3] | [4] | [6] | [8] | [9] | [11] | [12] | [13] | [18]

CCN(CC)CCC[C@H](C)Nc1c2ccc(Cl)cc2nc2ccc(OC)cc12
active: [1] 89.1 nM | [2] 631 nM | [3] 631 nM | [4] 447 nM | [5] 2130 nM | [20] 1510 nM | [6] 794 nM | [7] 316 nM | [8] 794 nM | [9] 478 nM | [10] 757 nM | [11] 282 nM | [12] 379 nM | [13] 379 nM | [14] 1070 nM | [15] 158 nM | [16] 562 nM | [17] 562 nM | [18] 398 nM | [19] 675 nM

CCC[C@H]1C(=O)N2C(N(C)C)=Nc3ccc(C)cc3N2C1=O
inactive: all assays above

CCN[C@@H]1C[C@H](C)S(=O)(=O)c2sc(S(N)(=O)=O)cc21
inactive: all assays above

NS(=O)(=O)c1cc([C@@]2(O)NC(=O)c3ccccc32)ccc1Cl
inactive: all assays above

CC(=O)Nc1c(I)c(C(=O)N[C@H]2[C@@H](O)[C@H](O)[C@H](CO)O[C@@H]2O)c(I)c(N(C)C(C)=O)c1I
inactive: all assays above

CN(C)[C@H]1C(=O)C(C(=O)NCN2CCCC2)=C(O)[C@]2(O)C(=O)C3=C(O)c4c(O)cccc4[C@@](C)(O)[C@H]3C[C@@H]12
inactive: all assays above

COc1ccc(C[C@@H]2c3cc(OC)c(OC)cc3CC[N@+]2(C)CCC(=O)OCCCCCOC(=O)CC[N@@+]2(C)CCc3cc(OC)c(OC)cc3[C@H]2Cc2ccc(OC)c(OC)c2)cc1OC
inactive: all assays above

C[C@@H](C(=O)O)c1ccc(C(=O)c2cccs2)cc1
inactive: all assays above

C[n+]1ccccc1/C=N\O
inactive: all assays above

CO[C@H]1C[C@@H](O[C@@H]2[C@H](C)[C@H](O[C@@H]3O[C@@H](C)C[C@@H](N(C)C)[C@@H]3O)[C@H](C)C[C@]3(CO3)C(=O)[C@H](C)[C@H](O)[C@H](C)[C@H](C)OC(=O)[C@@H]2C)O[C@@H](C)[C@H]1O
inactive: all assays above

C/C=C\C(=O)N(CC)c1ccccc1C
inactive: all assays above

CC(C)(O/N=C(\C(=O)N[C@@H]1C(=O)N2C(C(=O)[O-])=C(C[n+]3ccccc3)CS[C@@H]12)c1csc(N)n1)C(=O)O
inactive: all assays above

CO/N=C(/C(=O)NC1C(=O)N2C(C(=O)O)=C(CSc3nc(=O)c(O)nn3C)CSC12)c1csc(N)n1 (stereo not given)
inactive: all assays above

CC1(C)Oc2ccc(C#N)cc2[C@H](N2CCCC2=O)[C@H]1O
inactive: all assays above

CCN1C(=O)N[C@@H](c2ccccc2)C1=O
not listed: [3]
inactive: all other assays above

CC1(C)S[C@@H]2[C@H](NC(=O)[C@H](C(=O)O)c3ccsc3)C(=O)N2[C@H]1C(=O)O
inactive: all assays above

CC(=O)OCC1=C(C(=O)O)N2C(=O)[C@@H](NC(=O)CSc3ccncc3)[C@@H]2SC1
inactive: all assays above

O=c1[nH]cnc2c1ncn2C1OC(CO)C(O)C1O (stereo not given)
inactive: all assays above

Cn1c(=O)c2c(ncn2C[C@@H](O)CO)n(C)c1=O
inactive: all assays above

C[N+]1(C)CCC[C@@H](OC(=O)C(O)(c2ccccc2)c2ccccc2)C1
inactive: all assays above

CN[C@@H](CC(C)C)C(=O)N[C@@H]1C(=O)N[C@H](CC(N)=O)C(=O)N[C@@H]2C(=O)N[C@H]3C(=O)N[C@H](C(=O)N[C@H](C(=O)O)c4cc(O)cc(O)c4-c4cc3ccc4O)[C@H](O)c3ccc(c(Cl)c3)Oc3cc2cc(c3O[C@H]2O[C@@H](CO)[C@@H](O)[C@@H](O)[C@@H]2O[C@@H]2C[C@](C)(N)[C@H](O)[C@H](C)O2)Oc2ccc(cc2Cl)[C@@H]1O
inactive: all assays above

CC(=O)O[C@@H](C)C[N+](C)(C)C
not listed: [3] | [17] | [18]
inactive: all other assays above
